Bioassay records: PubChem, National Center for Advancing Translational Sciences (NCATS)
HT1080 IDH1KD tx – kills HT-1080 cells with IDH1 knockdown. HT-1080 IDH1 knockdown viability, ATP luminescence, 48 h. Potency, µM (titrated, usually from 46.1 µM), hits mostly cytotoxic. 360,000 tested, 2% active. AID 686971
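Assay cells: HT-1080 with IDH1 knockdown, 750 per well, RPMI/5% FBS. Exposure: 48 h at 37 °C following 2 h pre-incubation. Read: CellTiter-Glo luminescence; fitted concentration-response, curve class assigned.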
IL1B secr inh – inflammasome signaling inhibition, IL-1 beta readout; THP-1 LPS/ATP IL-1B secretion, AlphaLISA, 16 h; stronger effect = lower value; activity change, % at 57.5 µM; 360,000 tested, 4.7% active; AID 743279; in the data active = activity change below about -50%; inconclusive = mostly about -30% to -49%
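Secreted IL-1B measured by AlphaLISA bead assay after 16 h compound exposure of THP-1 cells; compounds (final up to 57.5 uM) added 1 h before LPS (250 ng/mL) and ATP (1.25 mM) stimulation; lower signal means less secretion.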
HT1080NT lethal – kills 2HG-producing HT-1080-NT fibrosarcoma cells; HT-1080-NT fibrosarcoma viability, CellTiter-Glo ATP luminescence, 48 h; Potency, µM (titrated, usually from 46.1 µM), hits mostly cytotoxic; 360,000 tested, 1.6% active;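 also: NT is the 2HG producing partner of a matched IDH1 knockdown line; nearly all actives have a fitted effect of over 55% in size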
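A 48-hour cytotoxicity screen used HT-1080-NT cells plated 2 hours before compound delivery. ATP-based CellTiter-Glo luminescence measured viability, normalized to DMSO and no-cell controls.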
12-LOX inh – blocks human arachidonate 12S-lipoxygenase; P18054; purified 12hLO, xylenol orange hydroperoxide absorbance; Potency, µM (titrated, usually from 108 µM), usual class: inhibitors; 580,000 tested, 1.1% active
Target sequence (P18054 whole entry, looked up): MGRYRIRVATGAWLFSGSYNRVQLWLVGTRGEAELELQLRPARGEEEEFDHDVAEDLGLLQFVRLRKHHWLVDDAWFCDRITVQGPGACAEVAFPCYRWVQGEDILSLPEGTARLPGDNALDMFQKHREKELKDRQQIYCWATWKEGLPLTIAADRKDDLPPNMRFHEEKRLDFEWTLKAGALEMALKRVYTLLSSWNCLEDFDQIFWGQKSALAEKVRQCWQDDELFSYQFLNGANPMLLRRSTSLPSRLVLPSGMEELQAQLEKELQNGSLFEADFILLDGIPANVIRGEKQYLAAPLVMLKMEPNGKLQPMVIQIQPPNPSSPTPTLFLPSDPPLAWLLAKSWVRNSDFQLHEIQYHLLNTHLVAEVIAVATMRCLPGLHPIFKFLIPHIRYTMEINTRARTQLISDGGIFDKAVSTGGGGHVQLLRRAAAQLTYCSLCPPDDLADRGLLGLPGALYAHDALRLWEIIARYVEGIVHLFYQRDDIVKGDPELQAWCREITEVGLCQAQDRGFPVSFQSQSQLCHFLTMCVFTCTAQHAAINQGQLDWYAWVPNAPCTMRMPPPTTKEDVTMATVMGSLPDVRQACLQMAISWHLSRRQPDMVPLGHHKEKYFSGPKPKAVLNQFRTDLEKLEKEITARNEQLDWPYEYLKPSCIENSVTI
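Purified human 12hLO at 150 nM in 25 mM Hepes, 0.01% Triton X-100, pH 7.0, preincubated 15 min at room temperature with compound. Reaction started with 40 uM arachidonic acid, 30 min at room temperature. Hydroperoxide measured by Fe-xylenol orange, 573/405 nm absorbance ratio.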
TDP1 cell CPT – growth inhibition of DT40 Tdp1-/-;hTDP1 cells with camptothecin (screen for TDP1 inhibitors); Potency, µM (series often up to 46.2 µM), hits mostly inhibitors; AID 686979; chicken DT40 Tdp1-/-;hTDP1 cells + 20 nM CPT, ATP luminescence, 48 h; 420,000 tested, 12% active; also: nearly all actives have a fitted effect of over 55% in size
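Chicken DT40 Tdp1-/- cells stably complemented with human TDP1 were seeded at 400 cells/well in medium containing 20 nM camptothecin, exposed to pin-transferred compounds, and grown at 37 °C for at least 48 hr. Viability was read as ATP luminescence.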
TDP1 cell noCPT – qHTS for Inhibitors of human tyrosyl-DNA phosphodiesterase 1 (TDP1): qHTS in cells in absence of CPT; DT40 Tdp1-/- hTDP1 cells, no CPT, ATP luminescence, 48 h; Potency, µM (doses to about 46.2 µM), actives largely listed as inhibitors; 420,000 tested, 15% active; also: nearly all actives have a fitted effect of over 55% in size
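A cellular qHTS used chicken DT40 cells lacking endogenous Tdp1 but carrying stably transfected human TDP1. Compounds were applied without camptothecin, and cell growth kinetics were judged by ATP-dependent luminescence after ≥48 hr.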
Large screens that a line does not name were inactive. Many of the other results were omitted from the sample, so hits are more common in it than they were. Unless noted, calls follow the shape of the dose curve; as a rule, active = well fitted curve in the direction sought with a large enough effect; inconclusive = small, poorly fitted or top-dose-only effect, or another doubt; inactive = no such curve, though single readings can be large; an effect the other way counts as inactive or inconclusive.

Cc1ccc(S(=O)(=O)N(C)c2ccc(OCC(=O)Nc3ccc(S(C)(=O)=O)cc3)cc2)cc1	TDP1 cell CPT 18µM, TDP1 cell noCPT 16µM
COc1ccc(-c2oc3c(c2-c2cnc(OC)nc2)C(O)CC3)cc1 (stereo not given)	12-LOX inh inconclusive, TDP1 cell CPT inconclusive, TDP1 cell noCPT inconclusive
CN1CCC(=O)N([C@H](CSc2ccc(Br)cc2)Cc2ccccc2)CC1	IL1B secr inh inconclusive, TDP1 cell CPT 21µM, TDP1 cell noCPT inconclusive
COc1ccc(Nc2cc(C(=O)NCCc3ccccc3)c3ccccc3n2)cc1OC	none (no result: HT1080 IDH1KD tx, IL1B secr inh, HT1080NT lethal)
COc1ccccc1Cn1ccn(Cc2c(F)cccc2Cl)c(=O)c1=O	TDP1 cell CPT inconclusive, TDP1 cell noCPT inconclusive (no result: HT1080 IDH1KD tx, IL1B secr inh, HT1080NT lethal)
Cc1ccc(C)c(N2CCN(S(=O)(=O)c3cn(C)cn3)CC2)c1	none
COc1ccc(N2CCN(C(=O)c3cccc(Cn4cc(Cl)cn4)c3)CC2)cc1	TDP1 cell CPT inconclusive, TDP1 cell noCPT 23µM
O=C1CCN(CCc2ccccc2)CCN1[C@H](CSc1ccccc1)Cc1ccccc1	IL1B secr inh -64, TDP1 cell CPT 21µM, TDP1 cell noCPT 11µM
O=C(NNc1c2ccccc2nc2ccccc12)c1cccc(O)c1	IL1B secr inh -80, TDP1 cell CPT inconclusive, TDP1 cell noCPT 12µM
O=S1(=O)C[C@H](N2CCN(Cc3ccc4c(c3)OCO4)CC2)[C@@H](S(=O)(=O)c2cccs2)C1	none (no result: HT1080 IDH1KD tx, IL1B secr inh, HT1080NT lethal, TDP1 cell CPT, TDP1 cell noCPT)
O=C(c1ccc2c(c1)OCCO2)C1CCN(C(=O)Nc2ccc(F)cc2)CC1	TDP1 cell CPT inconclusive, TDP1 cell noCPT 18µM
CCOc1ccc(-c2nc(SCC(=O)NC3CCCC3)c(-c3ccccc3)[nH]2)cc1OC	TDP1 cell CPT inconclusive, TDP1 cell noCPT inconclusive (no result: HT1080 IDH1KD tx, IL1B secr inh, HT1080NT lethal)
O=C(OCC1CCCO1)c1ccc2c(c1)N(Cc1cccc(Cl)c1)C(=O)c1ccccc1S2(=O)=O (stereo not given)	TDP1 cell CPT inconclusive (no result: HT1080 IDH1KD tx, IL1B secr inh, HT1080NT lethal)
O=C(NC1(C(F)(F)F)N=C(c2ccccc2)N(Cc2ccco2)C1=O)c1ccccc1Cl (stereo not given)	none (no result: HT1080 IDH1KD tx, IL1B secr inh, HT1080NT lethal, TDP1 cell CPT, TDP1 cell noCPT)
O=C(Nc1ccc(F)c(F)c1)c1cc(S(=O)(=O)NC2CCCCCC2)ccc1F	12-LOX inh inconclusive, TDP1 cell CPT 20.6µM, TDP1 cell noCPT 20.6µM (no result: HT1080 IDH1KD tx, IL1B secr inh, HT1080NT lethal)
NC(=S)N=Nc1c(O)n(CCCl)c2ccc(Cl)cc12	HT1080 IDH1KD tx inconclusive, TDP1 cell CPT inconclusive, TDP1 cell noCPT 23.1µM
CCN1CCN(c2nc3ccccc3nc2C(C#N)C(=O)OCc2ccccc2)CC1 (stereo not given)	12-LOX inh inconclusive, TDP1 cell CPT 23µM, TDP1 cell noCPT inconclusive
CC(C)(C)NC(=O)C(c1cccc2ccccc12)n1c(=O)c(-c2ccco2)nc2ccccc21 (stereo not given)	12-LOX inh 45µM, TDP1 cell CPT 23µM, TDP1 cell noCPT inconclusive
O=c1[nH]c(N2CCOCC2)nc2c1CCN(Cc1ccc(F)cc1Cl)CC2	none (no result: HT1080 IDH1KD tx, IL1B secr inh, HT1080NT lethal, TDP1 cell CPT, TDP1 cell noCPT)
CCCN(C(=O)c1nn(-c2ccc(C)cc2)c(=O)c2c1c1ccccc1n2C)c1ccccc1C	TDP1 cell CPT inconclusive, TDP1 cell noCPT inconclusive (no result: HT1080 IDH1KD tx, IL1B secr inh, HT1080NT lethal)
COc1cc(-c2ccc(NC(C)=O)c(OC)c2)ccc1NC(C)=O	none
COc1ccc(Oc2c(C)oc3cc(OS(C)(=O)=O)ccc3c2=O)cc1	none (no result: HT1080 IDH1KD tx, IL1B secr inh, HT1080NT lethal, TDP1 cell CPT, TDP1 cell noCPT)
CC(=O)Nc1ccc(OCCCNC(=O)c2c(-c3ccccc3)noc2C)cc1	TDP1 cell CPT inconclusive, TDP1 cell noCPT 15µM
O=C(c1ccco1)N1CCN(c2ncnc3c2nnn3Cc2ccccc2Cl)CC1	TDP1 cell CPT inconclusive, TDP1 cell noCPT 23µM
C=CC[C@H](CC(=O)N(CCO)Cc1ccccc1)C(=O)NCCOC(=O)[C@@H](CC=C)CC(=O)OC(C)(C)C	TDP1 cell CPT 23µM, TDP1 cell noCPT inconclusive
Cc1ccc2[nH]c(=O)c(CN(Cc3cccs3)Cc3nnnn3CC3CCCO3)cc2c1 (stereo not given)	IL1B secr inh inconclusive, HT1080NT lethal inconclusive, TDP1 cell CPT inconclusive, TDP1 cell noCPT 17.8µM
CCOc1ccc(NC(=O)Cc2nc(-c3ccccc3)oc2C)cc1OC	none (no result: HT1080 IDH1KD tx, IL1B secr inh, HT1080NT lethal, TDP1 cell CPT, TDP1 cell noCPT)
CCOc1ccc(-n2cc(C(=O)N3CCC(C)CC3)c3cc(OC)c(OC)cc3c2=O)cc1	TDP1 cell CPT 16µM, TDP1 cell noCPT 15µM
